Experimental data from the supplement of paper PMC3334620.
The full ranking holds about 33,000 sequences; the median of “E-score (-0.5 to 0.5)” is about -0.017, and the highest 2% start at about 0.3. Only a selection was taken, and the highest values are over-represented in it overall.

Biological target: T1, Sut1 (UniProt P53032)
T1 sequence: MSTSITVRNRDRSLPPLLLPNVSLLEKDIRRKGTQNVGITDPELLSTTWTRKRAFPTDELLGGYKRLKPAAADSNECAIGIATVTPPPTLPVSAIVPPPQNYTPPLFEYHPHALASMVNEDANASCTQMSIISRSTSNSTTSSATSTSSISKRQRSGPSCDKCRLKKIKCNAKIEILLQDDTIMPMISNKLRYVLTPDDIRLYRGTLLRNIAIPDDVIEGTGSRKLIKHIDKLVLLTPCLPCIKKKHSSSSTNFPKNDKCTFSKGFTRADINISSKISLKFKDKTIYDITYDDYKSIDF
Assay: PBM E-score (8-mer binding enrichment) (E-score (-0.5 to 0.5)); higher = stronger / more preferred TF binding
Details: protein concentration: 200 nM; construct: GST-full length
Procedure: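 Universal 'all 10-mer' protein binding microarrays (Agilent AMADID 015681) probed with GST-tagged S. cerevisiae TFs (full-length or DBD) made by in vitro transcription/translation (PURExpress), about 100-200 nM. Bound TF was detected with fluorescent anti-GST. Each ungapped 8-mer (which stands for itself and its reverse complement) is scored by the PBM enrichment score (E-score), a modified Wilcoxon-Mann-Whitney statistic from -0.5 to +0.5, computed with the Universal PBM Analysis Suite. Scale: above 0.35 generally sequence-specific binding.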

Row | Sequence | PBM E-score
1 | ATTTCTTA | 0.0841
2 | ATCGATCA | 0.0202
3 | AGGACTCA | -0.114
4 | CTCGTTCA | -0.205
5 | AAATCGGA | 0.397
6 | ATATTATA | 0.249
7 | ATCCGGAA | 0.303
8 | CACTCCAA | 0.0306
9 | CCGGGAGC | -0.0765
10 | ACGAGGTG | -0.21
11 | AATGGCAA | 0.0477
12 | AACTACAT | 0.141
13 | GAATTGGA | 0.0498
14 | ATCTCCCC | -0.285
15 | TCCGGCGA | 0.301
16 | GAAAACAA | 0.184
17 | AGGATAAT | 0.113
18 | ACCTGTTC | -0.081
19 | ATCCGAAG | 0.101
20 | GGAGTTTA | 0.396
21 | AGGACCTA | -0.0435
22 | CCTCCGCA | -0.205

Row | Sequence | PBM E-score
23 | CTCCCTCC | -0.2
24 | AACCCCGA | 0.447
25 | CATCTGAC | -0.163
26 | ATTATAAG | 0.193
27 | ACAGTCAC | -0.176
28 | ACATATAC | 0.088
29 | GCACAGTA | -0.0754
30 | AATATATT | 0.31
31 | CAGAGAAC | -0.299
32 | GTTTTAAA | 0.296
33 | AATCGGCC | -0.109
34 | ATCCGTCC | -0.0115
35 | GCGGAACA | -0.11
36 | CAATAAAA | 0.136
37 | GTCGGAGA | 0.325
38 | CGAGTCCA | -0.139
39 | TCCCCCGA | -0.141
40 | AGGGGTTC | -0.181
41 | ATGGAGTA | 0.179
42 | GCACCGTA | 0.0972
43 | GATTCCGC | 0.0522
44 | TCACCGAA | 0.155

Row | Sequence | PBM E-score
45 | CTTCGCTA | -0.0699
46 | ACCTCGGC | 0.0761
47 | AAATATGA | 0.114
48 | GGCGATGA | -0.143
49 | CACCGATA | 0.04
50 | AATTAAAC | 0.329
51 | GAAATCCC | -0.0066
52 | AGTGTATG | 0.14
53 | GGTATGAA | 0.114
54 | GATCGGGC | -0.0436
55 | ACATCGGT | -0.034
56 | ACTATTCT | 0.0103
57 | ACTACAAA | 0.302
58 | ACGTCTCA | -0.0462
59 | AGACTTAC | -0.0551
60 | AGCCAGCG | -0.249
61 | ATGAACTA | 0.216
62 | ACTATAAA | 0.321
63 | CAGGGAGC | -0.326
64 | CTATCAAC | 0.208
65 | AGTACTCA | 0.0483
66 | AAGTTACC | 0.158

Row | Sequence | PBM E-score
67 | ATCCGTTC | 0.147
68 | CGGTCCGA | 0.264
69 | CCACTTTA | 0.0316
70 | ACCTGAGA | -0.0623
71 | GGGAGATA | -0.144
72 | CTATTGGC | -0.227
73 | GAACAGTC | 0.0217
74 | TCTTCTAA | 0.188
75 | CCGCCTAG | -0.166
76 | CGGAGTAC | 0.487
77 | GCTCGGAC | 0.365
78 | GCGAACGA | 0.0664
79 | AACAATAT | 0.331
80 | AGGAGCTC | -0.18
81 | GGTCCGGA | 0.402
82 | ACAGTTCG | 0.183
83 | ACCTCAGC | -0.106
84 | GAGCTGAA | 0.01
85 | CAGTATAG | 0.0135
86 | CTTACTTA | 0.11
87 | ATGTGCGA | -0.0365
